# Measured values reported in PubChem BioAssay (NCATS).
# Inconclusive results are not listed. Where a call stands in place of a potency, no number is given. Calls of active or inactive are those of the source. Unless noted, calls follow the shape of the dose curve; as a rule, active = well fitted curve in the direction sought with a large enough effect; inconclusive = small, poorly fitted or top-dose-only effect, or another doubt; inactive = no such curve, though single readings can be large; an effect the other way counts as inactive or inconclusive.
# What was measured:
# [1] = Cytometric Cell-Based qHTS for Inhibitors of the mTORC1 Signaling Pathway in MEF (Tsc2-/-, p53-/-) Cells (AID 2660);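 also: percent of cells above a phospho-rpS6 to PI ratio cutoff in each well; series mostly up to about 38 µM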
# Method in brief: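 Tsc2-/-, p53-/- MEFs (empty vector) exposed to compound 24 h at 37 C, fixed, stained with Alexa-488 anti-phospho-rpS6 Ser235/236 and propidium iodide. Acumen laser scanning; phospho-S6/PI ratio thresholded against 7.5 nM rapamycin, reported as % positive cells.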
# [2] = High Content Imaging Cell-Based qHTS for Inhibitors of the mTORC1 Signaling Pathway in MEF Cells (AID 2667);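 also: Tsc2-/- p53-/- MEFs stably re-expressing wild-type Tsc2 exposed 24 h; series mostly up to about 38 µM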
# Method in brief: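 Immunofluorescence for rpS6 phosphorylation in MEFs of Tsc2-/-, p53-/- background rescued with WT Tsc2. Compound exposure lasted 24 hrs. Inhibition was scored against rapamycin-treated control wells.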
# [3] = qHTS Assay for Identification of Small Molecule Inducers of Hypoxia Response (AID 2120; active = well fitted curve in the direction sought with a large enough effect in the signal ratio, with a control signal flat, not every such curve was filed as active; the % refers to the signal ratio)
# Method in brief: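 HRE-beta-lactamase reporter in CellSensor HRE-bla ME-180 cells, 2500 cells/well in Opti-MEM with 0.5% dialyzed FBS; compounds tested as titration series, 17 h at 37 degrees C. CCF4 substrate 2.5 h at room temperature; AC50 from 460/530 nm ratio.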
# [4] = target: Ferritin light chain (Equus caballus) (UniProt P02791); assay: qHTS Validation Assay for Identification of Novel General Anesthetics (AID 2323); also: series mostly up to about 77 µM
# Sequence of Ferritin light chain (Equus caballus) (P02791 2-175 limits assumed): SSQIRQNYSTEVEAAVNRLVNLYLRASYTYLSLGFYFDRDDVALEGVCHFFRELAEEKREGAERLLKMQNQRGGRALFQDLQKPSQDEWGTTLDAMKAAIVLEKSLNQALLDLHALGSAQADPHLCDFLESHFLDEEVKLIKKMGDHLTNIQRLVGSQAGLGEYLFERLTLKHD
# Method in brief: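 Fluorescence at 535 nm (excitation 380 nm) reported loss of 1-AMA binding to horse-spleen apoferritin (10 uM) in PBS with 50% saturated 1-aminoanthracene, after 10 min room-temperature incubation with compound; values from Hill fits of normalized response.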
# [5] = target: ATP-dependent DNA helicase Q1 (Homo sapiens) (UniProt P46063); assay: qHTS Validation Assay for Inhibitors of RecQ-Like Dna Helicase 1 (RECQ1) (AID 2353); also: potency is read from the fitted curve at half-maximal effect
# Sequence of ATP-dependent DNA helicase Q1 (Homo sapiens) (P46063 whole entry, looked up): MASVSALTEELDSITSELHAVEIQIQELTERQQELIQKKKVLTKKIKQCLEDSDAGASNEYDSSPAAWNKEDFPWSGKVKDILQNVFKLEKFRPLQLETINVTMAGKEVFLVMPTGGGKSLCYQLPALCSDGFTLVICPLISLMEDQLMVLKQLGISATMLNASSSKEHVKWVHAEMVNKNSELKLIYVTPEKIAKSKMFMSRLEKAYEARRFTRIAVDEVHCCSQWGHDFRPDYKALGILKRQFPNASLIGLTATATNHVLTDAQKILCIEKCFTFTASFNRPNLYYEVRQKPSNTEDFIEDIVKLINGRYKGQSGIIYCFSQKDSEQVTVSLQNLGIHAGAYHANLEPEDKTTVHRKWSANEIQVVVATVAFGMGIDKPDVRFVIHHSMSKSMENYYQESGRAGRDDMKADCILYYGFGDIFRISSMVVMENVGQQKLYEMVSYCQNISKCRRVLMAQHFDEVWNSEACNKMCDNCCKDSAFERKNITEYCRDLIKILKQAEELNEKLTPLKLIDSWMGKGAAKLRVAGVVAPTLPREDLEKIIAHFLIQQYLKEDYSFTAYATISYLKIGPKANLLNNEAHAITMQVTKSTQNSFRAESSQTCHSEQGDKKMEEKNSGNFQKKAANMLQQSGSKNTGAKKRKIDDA
# Method in brief: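 50 nM RECQ1T1 preincubated 15 min with compound in Tris pH 8.0 buffer with MgCl2, DTT, Tween-20 and 2.5 ug/ml poly(dI-dC); started with 200 nM TAMRA/BHQ-2 forked duplex and 2 mM ATP. Unwinding read as fluorescence (525/598 nm), two reads 2 h apart.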
# [6] = qHTS for differential inhibitors of proliferation of Plasmodium falciparum line Dd2 (AID 1882); details: Potency: Plasmodium falciparum Dd2 proliferation inhibition; also: nearly all actives have a fitted effect of over 65% in size; also: potency is read from the fitted curve at half-maximal effect
# Method in brief: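 SYBR Green I DNA fluorescence read-out, ex 485/em 535 nm. Signals were normalized to 0.29 uM artemisinin and DMSO wells, then corrected using vehicle-only plates flanking each stack. Parasite growth ran 72 h in erythrocytes before lysis.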
# [7] = qHTS for differential inhibitors of proliferation of Plasmodium falciparum line W2 (AID 1883); details: Potency: Plasmodium falciparum W2 proliferation inhibition;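 also: parasites grown with compound for 72 h before lysis and staining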; also: potency is read from the fitted curve at half-maximal effect
# [8] = qHTS for differential inhibitors of proliferation of Plasmodium falciparum line HB3 (AID 1886); details: Potency: Plasmodium falciparum HB3 proliferation inhibition;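 also: parasites grown with compound for 72 h before SYBR Green readout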; also: potency is read from the fitted curve at half-maximal effect
# [9] = target: RecQ-like DNA helicase BLM (Homo sapiens) (UniProt P54132); assay: qHTS Validation Assay for Inhibitors of Bloom's syndrome helicase (BLM) (AID 2364)
# Sequence of RecQ-like DNA helicase BLM (Homo sapiens) (P54132 whole entry, looked up): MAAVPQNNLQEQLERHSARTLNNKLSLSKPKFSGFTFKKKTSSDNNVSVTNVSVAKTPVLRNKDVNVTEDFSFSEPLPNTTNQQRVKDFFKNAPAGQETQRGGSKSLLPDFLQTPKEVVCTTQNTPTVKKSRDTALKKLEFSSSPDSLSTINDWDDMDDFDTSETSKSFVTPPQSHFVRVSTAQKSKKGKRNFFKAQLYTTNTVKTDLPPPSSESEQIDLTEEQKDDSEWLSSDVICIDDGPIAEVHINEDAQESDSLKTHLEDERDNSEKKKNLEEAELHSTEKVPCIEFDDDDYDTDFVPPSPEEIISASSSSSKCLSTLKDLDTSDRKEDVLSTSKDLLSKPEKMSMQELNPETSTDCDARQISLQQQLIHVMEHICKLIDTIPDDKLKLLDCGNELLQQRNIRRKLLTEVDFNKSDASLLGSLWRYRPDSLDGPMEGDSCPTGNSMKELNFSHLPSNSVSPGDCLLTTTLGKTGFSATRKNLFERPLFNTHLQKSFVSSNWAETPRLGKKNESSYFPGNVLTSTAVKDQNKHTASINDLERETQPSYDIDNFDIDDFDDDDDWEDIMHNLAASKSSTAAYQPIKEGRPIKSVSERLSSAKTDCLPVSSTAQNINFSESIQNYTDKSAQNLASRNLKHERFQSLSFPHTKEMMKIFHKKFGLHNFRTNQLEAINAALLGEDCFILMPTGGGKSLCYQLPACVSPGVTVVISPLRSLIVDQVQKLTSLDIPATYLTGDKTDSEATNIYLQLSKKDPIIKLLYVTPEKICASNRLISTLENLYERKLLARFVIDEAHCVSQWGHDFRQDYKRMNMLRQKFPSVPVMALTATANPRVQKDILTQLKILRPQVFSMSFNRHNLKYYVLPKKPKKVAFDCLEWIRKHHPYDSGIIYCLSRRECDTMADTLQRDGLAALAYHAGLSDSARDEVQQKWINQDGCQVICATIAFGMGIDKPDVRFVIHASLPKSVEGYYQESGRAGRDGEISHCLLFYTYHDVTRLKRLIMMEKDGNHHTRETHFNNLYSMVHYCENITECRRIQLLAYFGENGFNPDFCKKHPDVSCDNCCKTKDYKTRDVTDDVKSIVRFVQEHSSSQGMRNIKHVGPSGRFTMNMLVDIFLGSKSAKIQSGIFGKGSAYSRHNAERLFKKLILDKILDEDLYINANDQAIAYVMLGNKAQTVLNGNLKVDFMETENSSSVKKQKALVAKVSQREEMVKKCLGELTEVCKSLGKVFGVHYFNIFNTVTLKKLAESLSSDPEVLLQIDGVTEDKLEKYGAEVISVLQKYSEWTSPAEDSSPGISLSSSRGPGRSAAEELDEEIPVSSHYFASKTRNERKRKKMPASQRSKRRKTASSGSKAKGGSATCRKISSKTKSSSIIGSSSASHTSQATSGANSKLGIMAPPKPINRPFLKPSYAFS
# Method in brief: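 Forked 20-bp duplex substrate (200 nM, TAMRA/BHQ-2) plus 2 mM ATP added after 15 min compound preincubation with 50 nM enzyme, pH 8.0, poly(dI-dC) 2.5 ug/ml. Strand separation followed by fluorescence (525/598 nm) over 2 h, normalized to enzyme-free and DMSO controls.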
smiles,measurement,setting,value
Cc1ncsc1CCCl,outcome,[1],inactive
same,outcome,[2],inactive
CCC(C)(C)c1ccc(O)cc1,outcome,[3],inactive
O=C(CCCN1CCC2(CC1)C(=O)NCN2c1ccccc1)c1ccc(F)cc1,outcome,[4],inactive
same,Potency,[5],inactive
same,outcome,[1],inactive
same,outcome,[2],inactive
COP(=S)(OC)Oc1ccc(SC)c(C)c1,outcome,[3],inactive
CCOC(=O)CC(SP(=S)(OC)OC)C(=O)OCC (stereo unspecified),outcome,[3],inactive
CC(C)(C)NCC(O)c1ccccc1Cl (stereo unspecified),Potency,[6],12.6 µM (active)
same,Potency,[7],4.47 µM (active)
same,outcome,[4],inactive
same,Potency,[5],inactive
same,outcome,[1],inactive
same,outcome,[2],inactive
COc1cc(OC)c(OC)cc1C=O,outcome,[3],inactive
CC(C)NC(C)C,outcome,[3],inactive
Nc1ccccc1C(=O)O,outcome,[3],inactive
C[C@]12CCC(=O)C=C1CC[C@@H]1[C@@H]2CC[C@@]2(C)[C@H]1CC[C@]2(C)O,outcome,[3],inactive
COC(=O)C(c1ccccc1)C1CCCCN1 (stereo unspecified),outcome,[3],inactive
O=P1(N(CCCl)CCCl)NCCCO1 (stereo unspecified),Potency,[6],inactive
same,Potency,[7],inactive
same,Potency,[8],inactive
same,outcome,[4],inactive
same,Potency,[5],inactive
same,outcome,[9],inactive
same,outcome,[1],inactive
same,outcome,[2],inactive
C[C@]1(O)CC[C@H]2[C@@H]3CCC4=CC(=O)CC[C@]4(C)[C@@]3(F)[C@@H](O)C[C@@]21C,outcome,[3],inactive
CCC1(c2ccc(N)cc2)CCC(=O)NC1=O (stereo unspecified),Potency,[6],inactive
same,Potency,[7],inactive
same,Potency,[8],inactive
same,outcome,[4],inactive
same,Potency,[5],inactive
same,outcome,[9],inactive
same,outcome,[1],inactive
same,outcome,[2],inactive
Oc1ccc(Cl)cc1,outcome,[3],inactive
C[C@]12CCC(=O)C=C1CC[C@@H]1[C@@H]2CC[C@]2(C)C(=O)CC[C@@H]12,Potency,[6],inactive
same,Potency,[8],inactive
same,outcome,[4],inactive
same,Potency,[5],inactive
CCCCC/C=C\C/C=C\C/C=C\C/C=C\CCCC(=O)NCC(=O)O,Potency,[6],inactive
same,Potency,[8],14.1 µM (active)
same,outcome,[4],inactive
same,Potency,[5],3.98 µM (active)
same,outcome,[9],inactive
same,outcome,[1],inactive
same,outcome,[2],inactive
C=C(C)[C@H]1CN[C@H](C(=O)O)[C@H]1CC(=O)O,Potency,[6],inactive
same,Potency,[7],inactive
same,Potency,[8],inactive
same,outcome,[4],inactive
same,Potency,[5],inactive
same,outcome,[1],inactive
same,outcome,[2],inactive
